# Test results as given in PMC4336329 (PLoS ONE, 2015).
# Screen size: about 310,000 compounds; about 14,000 (4.5%) showed an effect of 50% or more. The effect is printed as a negative number. The sample holds strong results, similar compounds and a random draw of the others, so the mix is not that of the screen.
# Target: human ether-à-go-go-related gene (hERG) potassium channel (human, UniProt Q12809)
# Assay: primary screen, population patch clamp on CHO cells stably expressing hERG; higher = less effect of the substance
# 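Further: peak tail current of the secondary pulse compared with the same well before compound.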
# human ether-à-go-go-related gene (hERG) potassium channel, sequence (Q12809 whole entry, looked up): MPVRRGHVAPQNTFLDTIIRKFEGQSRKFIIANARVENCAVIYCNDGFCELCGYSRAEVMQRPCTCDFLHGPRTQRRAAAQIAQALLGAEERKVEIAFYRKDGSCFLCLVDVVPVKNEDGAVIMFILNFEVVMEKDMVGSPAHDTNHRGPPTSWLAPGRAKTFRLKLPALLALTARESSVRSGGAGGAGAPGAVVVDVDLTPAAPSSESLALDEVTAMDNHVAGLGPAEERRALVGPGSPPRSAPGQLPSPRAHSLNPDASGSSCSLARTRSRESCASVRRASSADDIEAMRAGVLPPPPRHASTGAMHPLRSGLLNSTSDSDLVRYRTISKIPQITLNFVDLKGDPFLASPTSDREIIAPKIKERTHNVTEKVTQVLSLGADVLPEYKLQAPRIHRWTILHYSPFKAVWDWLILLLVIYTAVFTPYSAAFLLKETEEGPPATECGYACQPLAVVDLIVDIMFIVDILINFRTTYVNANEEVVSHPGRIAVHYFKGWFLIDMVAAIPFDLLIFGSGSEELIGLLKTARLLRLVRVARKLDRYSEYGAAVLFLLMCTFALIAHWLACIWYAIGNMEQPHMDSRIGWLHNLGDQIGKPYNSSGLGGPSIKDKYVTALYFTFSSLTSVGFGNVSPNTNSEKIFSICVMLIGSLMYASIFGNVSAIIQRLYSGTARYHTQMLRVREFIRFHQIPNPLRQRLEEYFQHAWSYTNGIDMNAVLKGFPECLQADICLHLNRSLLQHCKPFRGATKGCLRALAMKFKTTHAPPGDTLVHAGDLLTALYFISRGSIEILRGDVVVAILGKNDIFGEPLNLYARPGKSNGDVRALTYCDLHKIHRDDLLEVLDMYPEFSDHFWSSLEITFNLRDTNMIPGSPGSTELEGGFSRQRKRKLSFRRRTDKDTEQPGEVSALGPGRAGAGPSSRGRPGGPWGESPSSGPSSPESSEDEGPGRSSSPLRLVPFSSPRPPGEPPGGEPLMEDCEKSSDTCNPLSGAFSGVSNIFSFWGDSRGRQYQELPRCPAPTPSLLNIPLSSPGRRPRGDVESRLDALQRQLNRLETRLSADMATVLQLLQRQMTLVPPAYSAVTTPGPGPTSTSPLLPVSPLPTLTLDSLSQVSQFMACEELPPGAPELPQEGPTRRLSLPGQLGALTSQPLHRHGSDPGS
row,SMILES,"hERG current change (%, negative = inhibition) at 10uM [%]"
1,O=C(COC(=O)/C=C/c1cccc(C(F)(F)F)c1)NCc1ccco1,13.5
2,C=CCn1c(SCc2ccc3nonc3c2)nnc1-c1cccs1,-68.7
3,COc1ccc(S(=O)(=O)n2cccc2)c(OC)c1,5.65
4,CCOC(=O)c1c(CSc2ccccc2)oc2ccc(O)cc12,3.91
5,CCN1CCN(c2ncnc3c2c(-c2ccccc2)cn3-c2ccc(F)cc2)CC1,-74.5
6,COc1ccc2cc(-c3[nH]ncc3CN3C[C@@H]4CCC[C@H]3C4)ccc2c1,-58.7
7,CN1CCc2c(sc3c2C(=O)NC(/C=C/c2ccco2)N3)C1 (centres unmarked),-27.4
8,O=C(c1cc(=O)[nH]c2ccccc12)N1CCN(c2ccc([N+](=O)[O-])cc2)CC1,-65.1
9,O=C(CS(=O)(=O)Cc1ccccc1)Nc1ccccc1Cl,1.09
10,O=C1CCCc2c1cc(C(=O)NCc1ccco1)c(=O)n2-c1ccccc1,-10.3
11,C/C(N)=C(/C#N)C(=O)COC(=O)c1ccccc1O,-0.192
12,O=C(Nc1cc(S(=O)(=O)N2CCCCC2)ccc1Cl)c1ccc(F)cc1,-8.99
13,CCOC(=O)C1CCCN(C(=O)/C=C/c2ccc([N+](=O)[O-])cc2)C1 (centres unmarked),-64.8
14,COc1cc(OC)c(OC)cc1CN1CCN(S(=O)(=O)c2ccc(F)cc2)CC1.O=C(O)C(=O)O,-7.69
15,CCN1CCN(c2ccc(S(=O)(=O)N3CCOCC3)cc2NC(=O)c2ccc(Cl)s2)CC1,-57.1
16,CCOC(=O)N1CCN(CC(=O)Nc2nc3ccccc3s2)CC1,-35.5
17,CCOc1ccccc1CN1CCN(C2CCOCC2)CC1CCO (centres unmarked),9.47
18,CCCCN(CC)CCCNC(=O)c1cn(-c2ccc(OC)cc2)c(=O)c2ccccc12,-56.5
19,CCN1CCc2c(sc(NC(=O)C3CCCCC3)c2C(=O)OC)C1.Cl,-17.4
20,CN(C)CCCN=Cc1c(O)n(Cc2ccccc2)c(=O)c2ccccc12,-64.5
21,CCOc1ccc(-n2cnnn2)cc1S(=O)(=O)Nc1c(C)cccc1C,-19.4
22,COc1ccc2nc(SCC(N)=O)[nH]c2c1,-2.83
23,COc1ccc(/C=C2\CCc3ccccc3C2=O)cc1CN1CCOCC1,-33.6

row,SMILES,"hERG current change (%, negative = inhibition) at 10uM [%]"
1,CCOc1ccc(C(=O)CC(=O)C(=O)NCCc2ccc(OC)c(OC)c2)cc1,-10
2,CC1CCN(CCCCOc2ccc(C(C)(C)C)cc2)CC1.O=C(O)C(=O)O,-59.6
3,C=C(C)CNc1cc(S(=O)(=O)N2CCOCC2)ccc1Oc1ccccc1,-21.3
4,CC1CN(C(=O)c2ccccc2OCc2ccc(Cl)cc2Cl)CC(C)O1 (centres unmarked),-37.7
5,Cc1nc(NCc2ccccc2)c2cc[nH]c2n1,21
6,COc1ccc(C2N(C(=O)C(F)(F)F)C(C)CN2S(=O)(=O)c2ccc(C)cc2)cc1 (centres unmarked),11.2
7,O=C(Nc1cccnc1)c1ccc(S(=O)(=O)N2CCCCCC2)cc1,5.14
8,N#Cc1cc2c(=O)n3ccccc3nc2n(CCCN2CCOCC2)c1=O,-24.3
9,COc1cc(OC)cc(C(=O)N[C@H](C(=O)Nc2ccc(NC(C)=O)cc2)C(C)C)c1,13
10,CCCCc1nc2ccccc2c(N)c1CCC.O=C(O)c1cc([N+](=O)[O-])ccc1Cl,-66.4
11,O=C(c1sccc1-c1ccccc1)N1CCN(S(=O)(=O)c2ccccc2F)CC1,-49.3
12,Cc1ccc(CN2CCN(Cc3cc(=O)c4ccccc4[nH]3)CC2CCO)o1 (centres unmarked),-30.8
13,CC(=O)c1ccc(Nc2cc(C)nc3c(C)cccc23)cc1,-36.2
14,CN(Cc1cnn(C)c1)C(=O)C1CCC(=O)N(Cc2cccc(F)c2)C1 (centres unmarked),-49.8
15,CCOC(=O)C1CCN(C(=O)COC(=O)Cc2ccc(Cl)cc2)CC1,-22.7
16,c1ccc(-c2oc3ncnc(NCCCn4ccnc4)c3c2-c2ccccc2)cc1,-69.9
17,CC1CCN(S(=O)(=O)c2ccc(NC(=O)CN3CCN(C)CC3)cc2)CC1,-16
18,COc1cc(CCN2C(=O)N[C@@H](CCc3ccccc3)C(C(C)=O)=C2C)cc(OC)c1OC,-12.6
19,COc1ccc(C(=O)C2CCN(CC(=O)Nc3ccc(OC)cc3OC)CC2)cc1,-18.1
20,Cc1ccc(SCc2nc(N)nc(Nc3ccccc3C)n2)cc1C,1.31
21,O=C(COC(=O)c1cnccn1)NCc1ccc(Cl)cc1,-3.54
22,CCc1ccc(-c2cc3c(=O)n(CC(=O)NCCCN4CCN(CC)CC4)nc(C)n3n2)cc1,-30
23,COC(=O)[C@@H]1C[C@@]2(O)[C@H](O)[C@H](O)[C@H](O)C[C@H]2N1CC1CC1,6.98

row,SMILES,"hERG current change (%, negative = inhibition) at 10uM [%]"
1,Cl.O=C(Cc1ccccc1)NC1CCN(Cc2ccccc2)CC1,1.21
2,O=C(Cc1ccccc1)NCc1ccc2c(c1)OCO2,3.22
3,Cc1ccc(OCCNC(=O)c2ccccc2O)cc1,8.04
4,O=C1c2ccccc2C(=O)N1OCCOCCOCCON1C(=O)c2ccccc2C1=O,-29.2
5,COCc1c(C(=O)N2CCN(Cc3ccc(C#N)cc3)CC2)oc2ccccc12,-70.2
6,COc1cc2cc(C)c(SCC(=O)N3CCOCC3)nc2cc1OC,-1.12
7,CSc1nnc2c3ccccc3n(Cc3ccccc3)c2n1,25.8
8,O=C(c1cccc(C(F)(F)F)c1)N1CCC(O)(CS(=O)(=O)Cc2ccc(Cl)cc2)CC1,17.5
9,COc1cccc(C(=O)C2CCCN(Cc3ccccn3)C2)c1 (centres unmarked),-26
10,N/C(=N\OC(=O)c1ccc2ccccc2c1)c1ccncc1,-38.4
11,S=c1[nH]nc(COc2ccccc2)n1/N=C/c1cccc(Br)c1,22.2
12,COc1ccc(CNc2cccc(C)n2)c(O)c1,-3.24
13,COc1ccc(-n2cc(CNCc3cnc4ccccn34)c(-c3cccc(F)c3)n2)cc1,-30.2
14,COC(=O)[C@@]12CCCCN1[C@H](c1ccc(SC3CCCCC3)c(OC)c1)[C@@H]1C(=O)N(C)C(=O)[C@@H]12.O=C(O)C(F)(F)F,19.8
15,N#CC[C@H](Cc1ccccc1)N1CCN(CCc2ccccc2)CCC1=O,16.5
16,O=C(CN1CCCCCC1)Nc1ccc(Br)cn1,-20.7
17,CCCCc1nc(C(N)=O)c2[nH]c(=O)n(-c3ccc(OC)cc3OC)c2n1,1.88
18,COc1ccc(/C=N/NC(=O)c2ccc(N(C)S(=O)(=O)c3ccccc3)cc2)c(OC)c1,6.66
19,O=C1c2ccccc2NC(c2c(Cl)cccc2Cl)N1Cc1ccccc1 (centres unmarked),7.98
20,CC(C)N1CCC(N2CCN(Cc3ccc4nsnc4c3)CC2CCO)CC1 (centres unmarked),-8.62
21,CN1CCC(=C(c2ccccc2)c2ccc(Br)cc2)CC1.Cl,-68.3
22,CC(=O)Nc1c2c(nn1-c1cccc(Cl)c1)CS(=O)(=O)C2,-16.8
23,CC(C)(C)c1ccc(C(=O)N2CCN(Cc3ccccc3)CC2)cc1,-3.08

row,SMILES,"hERG current change (%, negative = inhibition) at 10uM [%]"
1,CCOC(=O)C1CCCN(C(=O)/C=C/c2ccc(Cl)cc2)C1 (centres unmarked),-59.9
2,CCCCn1c(NC(=O)c2ccc(Br)o2)c(C(=O)OCC)c2nc3ccccc3nc21,-53.8
3,CCN(c1cccc(C)c1)S(=O)(=O)c1c(C)[nH]c(C)c1C(=O)N1CCCCC1,5.45
4,COc1ccc(CN2CCC(n3nccc3NC(=O)C3CC3)CC2)c(Cl)c1OC,-39.2
5,CC(C)(C)c1csc(NC(=O)c2cccs2)n1,-16.3
6,Cc1ccc(-n2c(-c3ccccc3)n[nH]c2=S)c(C)c1,7.9
7,COC1CCN(Cc2c(C(=O)N3CCN(C4CCCCC4)CC3)nc3ccccn23)CC1,5.42
8,CCCN(CCC)C(=O)C1CCC(CNS(=O)(=O)c2cccc3nsnc23)CC1 (centres unmarked),-69.5
9,COc1cccc(OCCNC(=O)c2cccc(OC)c2)c1,-1.4
10,Cc1cc(C)cc(N(C(=O)C(F)(F)F)C(C(=O)NC2CCCCC2)c2cccs2)c1 (centres unmarked),-7.03
11,CCCN(CCO)C1CCN(CCc2ccccc2)CC1,7.14
12,COc1cc(CCN2C(=O)c3cccc4cccc(c34)C2=O)c(S(=O)(=O)NCCO)cc1OC,-23.8
13,CN(C(=O)CSc1nc2cc([N+](=O)[O-])ccc2n1-c1ccc(F)cc1)C1CCS(=O)(=O)C1 (centres unmarked),2.56
14,CCC(CO)NCC(O)COCc1ccc2c(c1)OCO2 (centres unmarked),10.1
15,Cc1ccc(-n2c(-c3ccccc3)n[nH]c2=S)cc1,15.6
16,Cc1c(C(=O)NCC(C)C)sc2nc(-c3ccc(F)cc3)cn12,-5.46
17,COc1cc(CC2(CCc3ccncc3)C(=O)N(C)C(=O)N(C)C2=O)cc(OC)c1OC,-8.33
18,CN(CCc1ccccc1)C1CCCN(S(=O)(=O)CC(F)(F)F)C1 (centres unmarked),-3.61
19,O=C(CN1CCN(Cc2ccc(F)cc2Cl)C1=O)NCCCN1CCOCC1,-2.72
20,O=C1C2ON(c3ccccc3)C(c3cccnc3)C2C(=O)N1Cc1ccccc1 (centres unmarked),-50.8
